Source: PubChem BioAssay (NCATS)
Several values for one entry are separate records, joined by “and”; a condition that tells them apart may be missing. Equal entries are not always repeated. Records with an inconclusive call do not appear. A call without a number means that no potency is given here. Activity calls are given as the source filed them. Unless noted, calls come from the whole dose curve; as a rule, active = well fitted curve in the direction sought with a large enough effect; inconclusive = small, poorly fitted or top-dose-only effect, or another doubt; inactive = no such curve, though single readings can be large; an effect the other way counts as inactive or inconclusive.

Columns and labels:
[1] = target: Voltage-gated inwardly rectifying potassium channel KCNH2 (Homo sapiens) (UniProt Q12809); experiment: qHTS Assay for Small Molecule Inhibitors of the Human hERG Channel Activity (AID 588834);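 note: lower thallium flux fluorescence means stronger hERG block; nearly all actives have a fitted effect of over 50% in size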; note: potency is the fitted concentration of half-maximal effect
Chain of Voltage-gated inwardly rectifying potassium channel KCNH2 (Homo sapiens) (Q12809 whole entry, looked up): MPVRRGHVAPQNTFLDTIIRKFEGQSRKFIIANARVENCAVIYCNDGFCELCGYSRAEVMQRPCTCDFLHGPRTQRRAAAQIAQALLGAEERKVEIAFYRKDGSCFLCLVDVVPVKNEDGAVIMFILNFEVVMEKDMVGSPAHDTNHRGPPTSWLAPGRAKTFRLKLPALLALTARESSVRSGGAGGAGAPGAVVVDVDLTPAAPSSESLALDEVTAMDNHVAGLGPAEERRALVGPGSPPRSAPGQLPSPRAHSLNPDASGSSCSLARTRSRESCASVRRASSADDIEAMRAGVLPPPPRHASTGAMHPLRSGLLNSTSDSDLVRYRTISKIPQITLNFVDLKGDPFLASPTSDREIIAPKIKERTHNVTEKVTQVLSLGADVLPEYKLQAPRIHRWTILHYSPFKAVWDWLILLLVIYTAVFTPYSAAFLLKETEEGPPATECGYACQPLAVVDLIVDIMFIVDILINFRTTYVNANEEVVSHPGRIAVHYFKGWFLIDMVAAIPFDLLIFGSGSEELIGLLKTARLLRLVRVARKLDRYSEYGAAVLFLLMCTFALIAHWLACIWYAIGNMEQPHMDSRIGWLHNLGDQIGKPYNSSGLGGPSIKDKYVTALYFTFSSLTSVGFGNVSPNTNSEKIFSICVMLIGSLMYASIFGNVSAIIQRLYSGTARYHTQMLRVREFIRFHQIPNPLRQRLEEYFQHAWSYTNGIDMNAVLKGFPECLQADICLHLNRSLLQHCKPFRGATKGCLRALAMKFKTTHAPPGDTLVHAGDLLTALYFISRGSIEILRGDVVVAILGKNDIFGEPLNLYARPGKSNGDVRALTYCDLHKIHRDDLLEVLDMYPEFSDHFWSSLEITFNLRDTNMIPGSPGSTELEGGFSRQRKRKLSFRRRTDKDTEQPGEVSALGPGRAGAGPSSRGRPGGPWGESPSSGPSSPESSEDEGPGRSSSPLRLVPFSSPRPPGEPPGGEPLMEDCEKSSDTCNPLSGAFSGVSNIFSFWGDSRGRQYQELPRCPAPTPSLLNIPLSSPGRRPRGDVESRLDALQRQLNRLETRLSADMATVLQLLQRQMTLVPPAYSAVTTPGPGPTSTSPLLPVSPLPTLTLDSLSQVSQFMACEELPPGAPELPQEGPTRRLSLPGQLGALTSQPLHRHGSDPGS
In short: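 hERG-BacMam U2OS, 2000 cells/well; 0.7X FluxOR loading 1 hr RT dark; cpd ~10 min 37 °C; stim buffer; FDSS fluorescence 2 min @ 1 s; AC50 Hill fit.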

[2] = target: Glutaminase kidney isoform, mitochondrial (Homo sapiens) (UniProt O94925); experiment: qHTS for Inhibitors of Glutaminase (GLS): LOPAC Validation (AID 624146); note: nearly all actives have a fitted effect of over 60% in size; note: potency is the fitted concentration of half-maximal effect
Chain of Glutaminase kidney isoform, mitochondrial (Homo sapiens) (O94925 whole entry, looked up, canonical isoform): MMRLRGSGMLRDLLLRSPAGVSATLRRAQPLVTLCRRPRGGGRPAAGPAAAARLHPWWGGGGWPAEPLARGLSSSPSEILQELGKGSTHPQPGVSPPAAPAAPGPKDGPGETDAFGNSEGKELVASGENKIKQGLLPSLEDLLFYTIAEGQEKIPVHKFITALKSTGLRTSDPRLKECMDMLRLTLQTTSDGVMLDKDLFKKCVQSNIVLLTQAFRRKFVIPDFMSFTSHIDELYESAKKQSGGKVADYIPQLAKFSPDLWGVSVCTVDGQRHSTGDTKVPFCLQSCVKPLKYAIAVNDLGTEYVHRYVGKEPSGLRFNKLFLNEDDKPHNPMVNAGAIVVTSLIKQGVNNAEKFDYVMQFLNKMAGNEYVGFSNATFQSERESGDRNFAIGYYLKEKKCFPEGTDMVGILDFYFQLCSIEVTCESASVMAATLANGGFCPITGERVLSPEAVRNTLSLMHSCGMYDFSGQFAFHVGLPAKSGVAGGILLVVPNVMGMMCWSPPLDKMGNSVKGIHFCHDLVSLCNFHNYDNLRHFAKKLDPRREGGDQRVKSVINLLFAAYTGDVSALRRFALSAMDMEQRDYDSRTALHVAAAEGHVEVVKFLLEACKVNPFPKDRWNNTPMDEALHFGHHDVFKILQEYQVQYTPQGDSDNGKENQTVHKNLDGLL
In short: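 Two-point fluorescence kinetic (t0, 30 min RT) for hKGA; glutamate detected via glutamate oxidase–HRP–Amplex Red. Substrate: 1 mM L-glutamine solution; buffer 45 mM KH2PO4, pH 8.2.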

[3] = qHTS of Trypanosoma Brucei Inhibitors: LOPAC Validation (AID 624147)
In short: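 Assay buffer: 50 mM TEA pH 7.2, 100 mM KCl, 10 mM MgCl2, 0.05% BSA, 0.01% Tween-20. Pyruvate kinase from T. brucei plus substrate met compound, then ADP (130 uM final). Luminescence was read post 45 min RT.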

[4] = target: Glucagon-like peptide 1 receptor (Homo sapiens) (UniProt P43220); experiment: qHTS of GLP-1 Receptor Agonists: LOPAC Validation (AID 624148);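 note: higher luminescence signal means agonism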
Chain of Glucagon-like peptide 1 receptor (Homo sapiens) (P43220 whole entry, looked up): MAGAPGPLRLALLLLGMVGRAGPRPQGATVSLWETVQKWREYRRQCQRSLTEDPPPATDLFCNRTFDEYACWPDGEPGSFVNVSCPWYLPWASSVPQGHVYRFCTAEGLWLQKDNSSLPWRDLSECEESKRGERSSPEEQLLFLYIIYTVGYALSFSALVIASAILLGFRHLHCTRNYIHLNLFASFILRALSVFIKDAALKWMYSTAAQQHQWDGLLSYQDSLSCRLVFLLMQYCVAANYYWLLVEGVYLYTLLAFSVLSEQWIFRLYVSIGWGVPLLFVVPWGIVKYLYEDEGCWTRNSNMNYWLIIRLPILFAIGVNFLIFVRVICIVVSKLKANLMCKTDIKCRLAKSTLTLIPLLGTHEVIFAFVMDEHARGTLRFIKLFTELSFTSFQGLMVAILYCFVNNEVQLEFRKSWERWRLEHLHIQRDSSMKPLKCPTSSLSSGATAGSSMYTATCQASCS
In short: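 HEK293 cells stably co-expressing a cAMP-responsive luciferase reporter and a hypersensitive GLP-1R were plated 12 h at 37 °C and exposed to compounds for 4-6 hr at 37 °C, 5% CO2. Luminescence was read 12 min after adding detection reagent.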

[5] = HTS Assay for Allosteric Antagonists of the Human D2 Dopamine Receptor: Hit Validation in HTRF (AID 624455);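 note: stable D1 dopamine receptor cell line scored for blocking the D1 response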
In short: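 Hits were examined in an HTRF assay using cells stably expressing the D1 dopamine receptor, scoring inhibition of the D1-mediated response. The preceding primary screen tracked calcium flux after an EC80 dopamine addition in force-coupled, inducible Hek293 Trex D2 cells.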

[6] = target: Luciferin 4-monooxygenase (Photinus pyralis) (UniProt P08659); experiment: Biochemical firefly luciferase enzyme assay for NPC (AID 624030); note: nearly all actives have a fitted effect of over 70% in size; note: potency is the fitted concentration of half-maximal effect
Chain of Luciferin 4-monooxygenase (Photinus pyralis) (P08659 whole entry, looked up): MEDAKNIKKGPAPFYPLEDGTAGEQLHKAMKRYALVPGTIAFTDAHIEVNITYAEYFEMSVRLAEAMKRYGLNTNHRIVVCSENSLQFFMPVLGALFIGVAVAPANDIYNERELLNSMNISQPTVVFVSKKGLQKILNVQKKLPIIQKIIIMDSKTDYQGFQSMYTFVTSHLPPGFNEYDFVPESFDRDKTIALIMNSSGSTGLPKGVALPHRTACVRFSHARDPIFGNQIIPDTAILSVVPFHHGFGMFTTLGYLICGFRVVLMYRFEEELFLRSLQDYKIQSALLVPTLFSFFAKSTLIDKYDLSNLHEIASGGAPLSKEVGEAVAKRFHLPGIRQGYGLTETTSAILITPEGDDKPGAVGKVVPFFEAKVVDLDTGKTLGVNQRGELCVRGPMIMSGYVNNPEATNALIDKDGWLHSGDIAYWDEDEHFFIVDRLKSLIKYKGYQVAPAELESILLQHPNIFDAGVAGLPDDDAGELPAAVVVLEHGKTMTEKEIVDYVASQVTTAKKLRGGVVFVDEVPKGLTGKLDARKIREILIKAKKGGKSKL
In short: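 Counter-screen for direct inhibition of the luciferase enzyme by approved-drug library compounds, run at 10 nM enzyme in 50 mM Tris acetate (final). Luminescence was read within 5 min of enzyme-buffer addition and normalized to PTC124 versus DMSO (0%).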

[7] = S16 Schwann cell viability assay (CellTiter-Glo assay) (AID 624031); note: nearly all actives have a fitted effect of over 70% in size; note: potency is the fitted concentration of half-maximal effect
In short: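 Concentration-effect curves come from CellTiter-Glo luminescence of S16 rat Schwann cells after 24 h compound exposure. Each reading was normalized to DMSO wells (0%) and wells without cells, and curves were ranked by r2 and response magnitude.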

[8] = S16 Schwann cell PMP22 intronic element beta-lactamase assay (AID 624044; calls by dose curve; note: nearly all actives have a fitted effect of over 15% in size; note: potency is the fitted concentration of half-maximal effect)
In short: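 Rat S16 Schwann cells with beta-Lac driven by a PMP22 intronic element, compound-treated 24 h at 37 °C. LiveBLAzer FRET B/G read: 460 nm normalized to potassium clavulanate vs DMSO; 535 nm FRET as viability; concentration-effect curves classified.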

[9] = S16 Schwann cell PMP22 intronic element firefly luciferase assay (AID 624032); note: nearly all actives have a fitted effect of over 30% in size; note: potency is the fitted concentration of half-maximal effect
In short: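 Rat S16 Schwann cells stably carrying a PMP22 intronic element-driven Fluc reporter were seeded overnight, then exposed to compounds for 24 h at 37 °C. Luminescence was normalized to PTC124 (positive control) and DMSO (0% activity).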

[10] = Cytotoxicity counterscreen for NFkB agonists and antagonists (AID 624476);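 note: cells exposed to compound for 48 hours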; note: potency is the fitted concentration of half-maximal effect
[11] = qHTS Assay for Identification of Small Molecule Agonists for NFkB Signaling Pathway. (AID 624478)
In short: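 NFkB-bla ME-180 cells (beta-lactamase reporter under NFkB response element) were plated overnight, treated with compound plus TNF alpha at 10 pM final (its EC50) for 5 hrs at 37 C, then loaded with LiveBLAzer substrate for 2 hrs.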

[12] = qHTS Assay for Identification of Small Molecule Antagonists for NFkB Signaling Pathway. (AID 624479; calls by dose curve;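 note: pathway stimulated with TNF alpha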; note: potency is the fitted concentration of half-maximal effect)
[13] = Cell Proliferation Assay against the TMD8 Cell Line (AID 651645); details: TMD8 DLBCL cell line proliferation/viability; at 46.1 µM (top of the series) unless noted;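 note: cells exposed to compound for 48 h before reading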
In short: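 500 TMD8 cells/well, RPMI + Glutamax, no phenol red, 5% FBS; cpd added immediately; 48 h, 37C, 5% CO2; CellTiter-Glo, luminescence. Controls: DMSO = 100%, bortezomib 9.2 uM final = 0%.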

[14] = Cell Proliferation Assay against the HBL1 Cell Line (AID 651646); details: HBL1 DLBCL cells; at 46.1 µM (top of the series) unless noted;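 note: cells exposed to compound for 48 h before reading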
In short: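 500 log-phase HBL1 cells per well in phenol red-free RPMI with 5% FBS were treated with compounds for 48 h at 37 °C, 5% CO2. Viability was read by CellTiter-Glo luminescence, normalized to DMSO (100%) and 9.2 uM bortezomib final (0%).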

[15] = Cell Proliferation Assay against the TMD8 Cell Line (Caspase readout at 16 hrs) (AID 651712)
In short: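 TMD8 cells (500/well) in phenol-red-free RPMI with glutamine, 5% FBS, were exposed to compounds for 16 h at 37 °C. Caspase 3/7 activation was read by Caspase-Glo luminescence; percent activity normalised to DMSO (0%) and 9.2 uM bortezomib final (100%).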

O=C1c2c(O)cc(O)cc2OC(c2ccc(O)c(O)c2)C1O (stereo unspecified)
Potency [1]: inactive | Potency [2]: 0.708 µM (active) | Potency [3]: inactive | outcome [4]: inactive | outcome [5]: inactive

CCCCN(CCCC)CCC(O)c1cc2c(Cl)cc(Cl)cc2c2cc(C(F)(F)F)ccc12 (stereo unspecified)
Potency [1]: 0.398 µM (active) | Potency [6]: inactive | Potency [7]: inactive | Potency [8]: inactive

Cc1cc(=O)c2c(O)c3c(O)cc(=O)c4c3c3c(cc(O)c1c23)C(C)(C)C=4O
Potency [1]: 3.98 µM (active) | Potency [6]: inactive | Potency [9]: inactive

O=C1NC(=O)C(c2ccccc2[N+](=O)[O-])=C1Nc1ccc(O)c(Cl)c1
Potency [1]: inactive | Potency [2]: 10 µM (active) | Potency [3]: inactive | outcome [4]: inactive

CCC(C)(Oc1ccc(C2(c3ccc(OC(C)(CC)C(=O)O)cc3)CCCCC2)cc1)C(=O)O (stereo unspecified)
Potency [1]: inactive | Potency [7]: inactive

O=Nc1c(-c2c(O)[nH]c3cc(Br)ccc23)[nH]c2ccccc12
Potency [1]: 11.2 µM (active) | Potency [3]: inactive | outcome [4]: inactive | outcome [5]: inactive

NCCCCNCCCN
Potency [1]: inactive | Potency [2]: inactive | Potency [3]: inactive | outcome [4]: inactive | outcome [5]: inactive

CCCCc1ccc2nc(NC(=O)OC)[nH]c2c1
Potency [1]: inactive | Potency [7]: inactive | Potency [9]: inactive | Potency [8]: 0.239 µM (active)

Nc1cccc2c1CN(C1CCC(=O)NC1=O)C2=O (stereo unspecified)
Potency [1]: inactive | Potency [6]: inactive | Potency [7]: inactive | Potency [9]: inactive | Potency [10]: inactive | outcome [11]: inactive | Potency [12]: inactive | viability (% of control) [13]: 102% [at 92.2 µM] | viability, percent of control [14]: 121% [at 92.2 µM] | Potency [15]: inactive

CC(C)c1ccc2c(c1)c(SC(C)(C)C)c(CC(C)(C)C(=O)O)n2Cc1ccc(Cl)cc1
Potency [1]: inactive | Potency [3]: inactive | outcome [4]: inactive | outcome [5]: inactive | Potency [10]: 8.33 µM (active) | outcome [11]: inactive | viability (% of control) [13]: 9.44% | viability, percent of control [14]: 8.87%

C=C(c1ccc(C(=O)O)cc1)c1cc2c(cc1C)C(C)(C)CCC2(C)C
Potency [1]: inactive | Potency [7]: inactive

Oc1ccc(OCc2ccccc2)cc1
Potency [1]: inactive | Potency [7]: inactive | Potency [9]: inactive | Potency [8]: 6.73 µM (active)

O=c1ccc2ccc(O)c(O)c2o1
Potency [1]: inactive | Potency [3]: inactive | outcome [4]: inactive | outcome [5]: inactive

OC(CN1CCN(c2cccc(Cl)c2)CC1)C(c1ccccc1)c1ccccc1 (stereo unspecified)
Potency [1]: 1.58 µM (active) | Potency [2]: inactive | Potency [3]: inactive | outcome [4]: inactive | outcome [5]: inactive

CC1(C)C(=O)N(CCN2CCC(C(=O)c3ccc(F)cc3)CC2)c2ccccc21
Potency [1]: 0.891 µM (active) | Potency [3]: inactive | outcome [4]: inactive | outcome [5]: inactive

CC1(C)CCC(C)(C)c2cc(NC(=O)c3ccc(C(=O)O)cc3)ccc21
Potency [1]: inactive | Potency [7]: inactive | Potency [9]: 0.114 µM (active) | Potency [8]: inactive

Cc1nc(Nc2ncc(C(=O)Nc3c(C)cccc3Cl)s2)cc(N2CCN(CCO)CC2)n1
Potency [1]: inactive | Potency [6]: inactive | outcome [11]: inactive | Potency [12]: 16.8 µM (active) | viability (% of control) [13]: 8.11% | viability, percent of control [14]: 27.1%

Oc1ccc(-c2nc(-c3ccc(F)cc3)c(-c3ccncc3)[nH]2)cc1
Potency [1]: inactive | Potency [2]: inactive | Potency [3]: inactive | outcome [4]: inactive | outcome [5]: inactive

NC(=O)Cc1cccc(C(=O)c2ccccc2)c1N
Potency [6]: inactive

COc1ccccc1N1CCN(CCN(C(=O)C2CCCCC2)c2ccccn2)CC1
Potency [2]: inactive | Potency [3]: inactive | outcome [4]: inactive | outcome [5]: inactive

C=CCc1cc(OC)c(O)c(C(=O)NCCO)c1
Potency [6]: inactive | Potency [7]: inactive | Potency [9]: inactive

CCOC(=O)C1=C(O)C(=O)N(Cc2ccccc2)C1
Potency [10]: inactive | outcome [11]: inactive | Potency [12]: inactive | viability (% of control) [13]: 104% | viability, percent of control [14]: 107% | Potency [15]: inactive

Cc1cccc(C)c1OCC(=O)N[C@@H](Cc1ccccc1)[C@@H](O)C[C@H](Cc1ccccc1)NC(=O)[C@H](C(C)C)N1CCCNC1=O
Potency [6]: inactive

CN(C)CCc1c[nH]c2ccc(Cn3cncn3)cc12
Potency [6]: inactive | Potency [7]: inactive | Potency [9]: inactive

CN(C)CCCC1(c2ccc(F)cc2)OCc2cc(C#N)ccc21 (stereo unspecified)
Potency [2]: inactive | Potency [3]: inactive | outcome [4]: inactive | outcome [5]: inactive

CC(C)Oc1ccc2c(=O)c(-c3ccccc3)coc2c1
Potency [6]: 2.03 µM (active)

Cn1c(NCCN(CCO)CCCc2ccc([N+](=O)[O-])cc2)cc(=O)n(C)c1=O
Potency [6]: inactive | Potency [7]: inactive | Potency [9]: inactive

COC(=O)N[C@H](C(=O)N[C@@H](Cc1ccccc1)[C@@H](O)CN(Cc1ccc(-c2ccccn2)cc1)NC(=O)[C@@H](NC(=O)OC)C(C)(C)C)C(C)(C)C
Potency [6]: inactive

C[C@@H](N)C1CCC(C(=O)Nc2ccncc2)CC1 (stereo partly specified)
Potency [2]: inactive | Potency [3]: inactive | outcome [4]: inactive | Potency [10]: inactive | outcome [11]: inactive | viability (% of control) [13]: 91.3% | viability, percent of control [14]: 95.4% | Potency [15]: inactive

O=C1CCc2ccc(OCCCCN3CCN(c4cccc(Cl)c4Cl)CC3)cc2N1
Potency [6]: inactive | Potency [7]: 32.2 µM (active) | Potency [9]: 22.8 µM (active) | Potency [8]: inactive
